# Source: PubChem
# NS1 inh: qHTS Assay for Inhibitors of Influenza NS1 Protein Function; actives 0.4% (n = 270,000); Potency, µM (doses to about 46.1 µM); calls by dose curve; note: actives are rising curves; nearly all actives have a fitted effect of over 50% in size
#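 In this qHTS, NS1 from influenza A is expressed in budding yeast, where it slows growth. Cells are switched from glucose to 2% galactose medium (pH 6.0, -URA), treated with compound, and growth recovery is read at OD600.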
# Shiga inhibitor: A qHTS for Small Molecule Inhibitors of Shiga Toxin; Vero cells, Shiga toxin protein synthesis inhibition reporter; AID 2315, 2010; inhibition, % at 38.7 µM; actives 9.2% (n = 290,000); in the data active = inhibition mostly above about 28%, no sharp cut-off; inactive = mostly below about 43%
# SARS PLpro yeast: qHTS of Yeast-based Assay for SARS-CoV PLP; S. cerevisiae expressing SARS-CoV PLpro, growth rescue; Potency, µM (doses to about 32.9 µM), hits mostly activators; AID 485353, 2010; actives 0.19% (n = 330,000); calls by dose curve; note: nearly all actives have a fitted effect of over 55% in size
# Pf growth 48h: Primary qHTS for delayed death inhibitors of the malarial parasite plastid, 48 hour incubation. P. falciparum luciferase growth in erythrocytes, 48 h. Potency, µM (titrated, usually from 28.7 µM), actives largely listed as inhibitors. actives 5.9% (n = 310,000)
#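 In quantitative HTS format, infected erythrocytes bearing luciferase-reporter parasites were treated for a single generation at 37 C. Luminescence after adding detection reagent served as the growth measure.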
# Cycloheximide cs: Cycloheximide Counterscreen for Small Molecule Inhibitors of Shiga Toxin; cell reporter, cycloheximide protein synthesis inhibition counterscreen; max response, %; actives 12% (n = 300,000); AID 2314, 2010; in the data active = max response mostly above about 13%, no sharp cut-off; inactive = mostly below about 14%; note: read at 38.3 µM for the half of the compounds with a filed dose
# Pf growth 96h: Primary qHTS for delayed death inhibitors of the malarial parasite plastid, 96 hour incubation. P. falciparum luciferase reporter growth, 96 h. Potency, µM (highest dose often 28.7 µM), hits mostly inhibitors. actives 6.9% (n = 320,000)
#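 96 h incubation, 37 C, 5% CO2, of luciferase-reporter P. falciparum-infected RBCs (2% hematocrit, 0.05% parasitemia final) with test compounds; endpoint luminescence.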
# Numbers stand for hits; n = inactive; u = inconclusive; x = not tested or not shown. Most compounds without a hit are left out; they make up all but 21% or so of the library. Unless noted, calls come from the whole dose curve; as a rule, active = well fitted inhibition curve with a large enough effect; inconclusive = small, poorly fitted or top-dose-only effect, or another doubt; inactive = no such curve, though single readings can be large or run the other way.
SMILES,NS1 inh,Shiga inhibitor,SARS PLpro yeast,Pf growth 48h,Cycloheximide cs,Pf growth 96h
O=C(N/N=C/c1cccc(OC(=O)N2CCOCC2)c1)c1cccs1,n,n,n,n,27,n
Cc1cccc2cc(C(c3nnnn3CC3CCCO3)N3CCCc4ccccc43)c(=O)[nH]c12 (configuration not stated),n,n,n,9.3µM,n,n
Cc1c(C(=O)Nc2cccc([N+](=O)[O-])c2)csc1-c1ccccc1,n,83.2,n,n,45.8,n
O=Cc1s/c(=N\S(=O)(=O)c2ccccc2)n(CCCCl)c1Cl,n,n,n,n,n,n
Cc1ccc(O)c(NC(=O)c2cc(-c3ccccc3)on2)c1,n,x,u,u,66,n
N#Cc1c(NC(=O)CSc2ncnc3sccc23)oc(-c2ccco2)c1-c1ccco1,n,n,n,x,n,2.3µM
CC(=O)Nc1ccc(OCc2nnc(-c3ccccc3)o2)cc1,n,n,n,n,n,3.7µM
O=C(O)COCC(=O)N1CCCN(c2ccc(C(F)(F)F)cn2)CC1,n,n,n,n,n,n
N#Cc1ccc(C(=O)Nc2ccc3ccccc3c2)cc1,n,103,n,n,26,n
CN(C)c1cccc(C(=O)NNC(=O)/C=C/c2cccs2)c1,x,x,n,n,x,n
Cc1ccc(N=Cc2c(O)c3ccccc3oc2=O)c(C)c1,n,n,n,n,30,n
CSc1ncc(Cl)c(C(=O)Nc2ccccc2Cl)n1,n,n,n,n,n,n
CC(C)Cn1c(S(=O)(=O)O)nc2ccccc21,n,n,n,u,n,n
CCN(CC(=O)Nc1c(F)cccc1F)C(=O)c1ccc(COc2ccccc2)o1,x,x,n,n,x,n
Cc1cccc(C(=O)NCCNC(=O)c2ccco2)c1,n,n,n,n,n,n
CN(C(=O)c1ccc(NC(=O)C2CCCN(C(=O)OC(C)(C)C)C2)cc1)C1CC1 (configuration not stated),x,x,n,x,x,x
COc1ccc2[nH]c3c(c2c1)CCNC3C (configuration not stated),n,n,u,n,n,9.3µM
O=C(CN(c1ccc(Cl)cc1)S(=O)(=O)c1ccc(Cl)c([N+](=O)[O-])c1)NCCc1ccc(F)cc1,n,n,n,u,n,12µM
COc1ccc(OC)c(NC(=O)CCN2CC(C)OC(C)C2)c1 (configuration not stated),n,n,n,n,n,1.9µM
N=C1/C(=C\c2ccc(OC(=O)c3ccccc3Cl)cc2)C(=O)N=C2SC(N3CCOCC3)=NN12,n,58,n,n,24,n
COc1ccc(-c2nnn(-c3cc(Cl)cc(Cl)c3)c2N)cc1,n,n,n,u,n,u
CN(Cc1cccs1)C(=O)CSc1nc2ccccc2[nH]1,x,123,n,n,47,n
CCOC(=O)Cc1ccc(-c2ccccc2)cc1,x,x,x,n,x,u
Fc1ccc(Br)cc1C1C=C(c2ccc(Br)s2)Nc2ncnn21 (configuration not stated),n,n,n,n,n,n
Cc1cc(C(=O)NCC23CC4CC(CC(C4)C2)C3)c(C)o1,n,n,n,n,n,n
SMILES,NS1 inh,Shiga inhibitor,SARS PLpro yeast,Pf growth 48h,Cycloheximide cs,Pf growth 96h
CCOC(CNC(=O)c1ccc2c(c1)ncn2-c1ccccc1OC)OCC,n,n,n,u,n,n
COc1ccc(C)cc1S(=O)(=O)N1CCN(c2ccccc2)CC1,n,x,n,n,n,n
O=C(OCC(=O)N1CCCC1)c1ccccc1OCc1ccccc1,n,n,n,n,21,n
CCOc1ccc(OCC)c(NC(=O)CSc2nc3c(c(=O)n(C)c(=O)n3C)n2C(C)C)c1,n,n,n,4.1µM,n,3.3µM
CC1CN(S(=O)(=O)c2cccc(C(=O)Nc3ccccc3N3CCCC3)c2)CC(C)O1 (configuration not stated),x,x,n,u,x,u
Cn1cccc1/C=C1\SC(=O)N(c2ccc(O)cc2)C1=O,x,32.6,n,n,38.7,n
Cc1ccsc1C(=O)N1CCC(CO)(Cc2ccccc2)CC1,n,n,n,n,n,n
O=C(Nc1ccc(N2CCOCC2)cc1)C1CCN(S(=O)(=O)c2ccc3c(c2)OCCO3)CC1,x,n,n,8.3µM,n,u
CCN1C(=O)[C@@H]2[C@@H](c3ccc(-c4ccc(OC)cc4)c(OC)c3)N3CCCC[C@@]3(C(=O)OC)[C@@H]2C1=O,x,x,n,2.9µM,x,4.1µM
CC(=O)Nc1cccc(NC(=O)c2cc(-c3cccnc3)nc3ccc(Cl)cc23)c1,n,n,n,u,n,n
Cc1ccc(NC(=O)C2C(=O)N(C)c3ccccc32)cc1 (configuration not stated),n,n,n,n,18.8,n
CCCC(=O)NC(Nc1ccccc1F)C(Cl)(Cl)Cl (configuration not stated),n,n,n,u,n,u
O=C(COC(=O)/C=C/c1ccc(C(F)(F)F)cc1)NCCC1=CCCCC1,n,n,n,n,n,n
CC(=O)N1N=C(c2ccc(Cl)cc2)CC1c1ccco1 (configuration not stated),n,n,n,n,n,n
COc1ccccc1NC(=O)/C(C#N)=C/c1cc([N+](=O)[O-])ccc1N1CCCC1,n,n,n,n,n,u
COc1ccc(-n2ncc3c(NCC4CCCO4)ncnc32)cc1 (configuration not stated),n,95,n,n,68,n
Cc1ccc(OCCCCN2CCCCC2)cc1,n,n,n,n,n,n
O=C1CCCC2=C1C(c1cccs1)Nc1ccccc1N2 (configuration not stated),n,n,n,n,n,n
COc1ccccc1NC(=O)C(C)Sc1nnc2ccccn12 (configuration not stated),x,x,n,n,x,n
COc1cccc(-c2nn(C)c3sc(C(=O)NCCCN(C)Cc4ccccc4)cc23)c1,n,n,n,2.1µM,n,n
CS(=O)(=O)N1CCN(c2nc(-c3ccccc3)cs2)CC1,n,n,n,n,27.4,u
O=C(Cn1cncn1)N/N=C/c1ccccc1O,n,n,n,n,9.9,n
CC[C@@H](C)[C@@H](C(=O)N1CCN(C(=O)OC(C)(C)C)CC1)n1cc(CCCN=C(NC(=O)OC(C)(C)C)NC(=O)OC(C)(C)C)nn1,n,n,n,u,n,u
CCOC(=O)c1cnc2c(C)cccc2c1NCCc1ccc(OC)c(OC)c1,n,n,n,u,n,4.15µM
CCn1c(CNC(=O)C23CC4CC(CC(C4)C2)C3)nnc1SC,x,n,n,u,n,u
SMILES,NS1 inh,Shiga inhibitor,SARS PLpro yeast,Pf growth 48h,Cycloheximide cs,Pf growth 96h
Nc1ccc(-n2cc(-c3ccccc3)[nH]c2=S)cc1,n,60.7,n,n,33.3,u
O=C(/C=C/c1ccc(F)cc1)NCCC1=CCCCC1,n,117.4,n,n,33.3,n
O=C(c1cc2c(s1)CCCC2)N1CCN(c2ccccc2)CC1,x,151.1,n,n,24.5,n
COc1ccc(C(=O)CSc2nccn2C)cc1,n,67,n,n,29,n
Cc1ccc(NC(=O)[C@H](CC(C)C)NC(=O)[C@@H]2Cc3ccccc3CN2)cc1,n,n,n,n,n,u
Cc1ccc(S(=O)(=O)N2CCN(C(=O)c3cc(S(=O)(=O)N(C)C)ccc3N3CCCC3)CC2)cc1,x,x,n,n,x,n
S=c1nc2ccccc2c2nc(-c3ccccc3Br)[nH]n12,u,n,n,2.94µM,n,2.33µM
O=C(CCOc1ccccc1)Nc1ccccc1F,n,74,n,n,32,n
